# Reference: PubChem BioAssay AID652039 (The Scripps Research Institute Molecular Screening Center, 2013)
# Hit rate of the full screen: of about 370,000 compounds, about 3,300 (0.89%) were called active. The entries come from a sample that favours actives as a whole. Values without a mark were called inactive.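 How the source made its calls: active means activation above the mean of all tested compounds plus 3 SD, computed per campaign excluding outliers beyond control limits (cut at about 13% in these data); inactive means the rest.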
# Target: Kallikrein-7 (Homo sapiens) (UniProt P49862)
# Experiment: proKLK7 zymogen activators, primary screen, biochemical, fluorescence intensity (AID 652039)
# Settings: purified proKLK7, EDANS-DABCYL substrate fluorescence; at 7 µM; active compounds read high; 100% is mature enzyme control, 0% vehicle
# Sequence of Kallikrein-7 (Homo sapiens) (P49862 whole entry, looked up): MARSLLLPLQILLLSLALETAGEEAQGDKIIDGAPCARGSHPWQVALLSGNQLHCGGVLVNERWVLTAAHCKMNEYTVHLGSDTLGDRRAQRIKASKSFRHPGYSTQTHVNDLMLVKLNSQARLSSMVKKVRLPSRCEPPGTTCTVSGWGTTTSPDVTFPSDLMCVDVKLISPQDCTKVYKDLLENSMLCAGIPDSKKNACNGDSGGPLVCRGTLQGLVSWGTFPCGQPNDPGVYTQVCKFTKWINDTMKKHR
row,SMILES,activation
1,CCCCCCc1cc2cc(-c3nnc(-c4cccc(OC)c4)o3)c(=O)oc2cc1O,-1.12%
2,CN(CC(=O)Nc1ccc(Cl)cc1)CC(=O)Nc1cccc2ccccc12,0.06%
3,Cc1ccccc1CN1CCCCC(NC(=O)Nc2ccccc2F)C1=O (centres undefined),0.62%
4,CCOC(=O)C1(Cc2ccccc2)CCN(Cc2cn(C(C)=O)c3ccccc23)CC1,0.56%
5,CC(C)Nc1ncnc2c1nnn2Cc1ccccc1,0.3%
6,COC(=O)[C@H](C(C)C)N(CCCc1cn(Cc2ccccc2)nn1)S(=O)(=O)c1ccc(F)cc1Br,-0.13%
7,CC(=O)N1CCN(Cc2cc(=O)oc3cc(C)ccc23)CC1,0.22%
8,Cc1cc(S(=O)(=O)c2cc3ccc(O)c(C)c3oc2=O)ccc1F,22.6% (active)
9,Cc1cc(N2CCOCC2)nc2ccc(NC(=S)N3CCN(Cc4ccccc4)CC3)cc12,16.8% (active)
10,COC(=O)C1CN(Cc2ccc(F)cc2)CCS(=O)(=O)N1Cc1ccc(Cl)cc1 (centres undefined),-0.13%
11,C/C(=N\NC(=O)CNc1cccc2ccccc12)c1ccc(Br)s1,2.95%
12,COC(=O)c1cccc(Cn2ccc3ccc(-c4ccc5ccn(C(=O)C6CCCCC6)c5c4)cc32)c1,-4.23%
13,CCN1CCc2c(C#N)c(NCc3ccccc3)nc(NCCO)c2C1,14.3% (active)
14,CCN1CCCC1CNC(=O)c1ccc2c(c1)NC(=O)/C(=C\c1ccccc1F)S2 (centres undefined),0.44%
15,COc1cccc(NC(=O)CN(C)C(=O)/C=C/c2cc(OC)ccc2OC)c1,58% (active)
16,CC1(C)CC(=O)c2cc(OCC(=O)NCC3CCCO3)ccc2O1 (centres undefined),54.2% (active)
17,C[C@@H]1ON(C)[C@H]2C[C@H]3c4[nH]c5cccc(-c6ccc7c(c6)OCO7)c5c4CCN3C[C@@H]12,0.38%
18,COc1ccc2nc(-c3ccccn3)ccc2c1,20.9% (active)
19,COc1cc2c(cc1OC)C(C(C)C)=NC(C)(C)C2,85.2% (active)
20,Cc1c[nH]c2cccc(-c3ccc(Cl)cc3)c12,0.5%
21,C=C(C)C1CC23C(=O)C4(C(=O)c5ccccc5)C[C@@]5(C)CCC(CC2C1(C)C)(C4=O)C35OC (some centres undefined),-0.91%
22,COc1ccc(CCNC(=O)COC(=O)c2cc(=O)c3ccccc3o2)cc1,0.13%

row,SMILES,activation
1,COC(=O)C12C=C3CC(c4ccccc4)=C3C(=O)N1Cc1[nH]c3ccccc3c1C2 (centres undefined),-0.28%
2,CCc1nc(Nc2ccc3nccnc3c2)c2oc3ccccc3c2n1,-2.9%
3,COc1cccc(-c2coc3cc4oc(=O)c(CC(=O)O)c(C)c4cc23)c1,0.62%
4,O=C(NCc1cccnc1)c1ccc2nc([C@@H]3O[C@H](CO)[C@H](O)[C@H](O)[C@H]3O)[nH]c2c1,-0.29%
5,CCOC(=O)C1=C(C)NC2=C(C(=O)CC(C)(C)C2)C1c1ccc2c(c1)OCO2 (centres undefined),0.13%
6,O=C(CSc1nc2ccccc2nc1N1CCCCC1)N1CCN(S(=O)(=O)c2cccc([N+](=O)[O-])c2)CC1,0.08%
7,O=C(NCCCN1CCCC1=O)c1ccc(S(=O)(=O)Nc2ccccc2)cc1,-0.77%
8,Cc1ccccc1Nc1c(-c2ccccc2)nc2ncccn12,0.74%
9,CCOCCCNC(=S)Nc1ccc2nc(N3CCN(CC)CC3)cc(C)c2c1,2.27%
10,CC(=O)Nc1nc(C)c(-c2csc(Nc3ccc(S(N)(=O)=O)cc3)n2)s1,118% (active)
11,COC(=O)C1CN(Cc2cn(Cc3ccc(F)cc3)nn2)CCS(=O)(=O)N1Cc1ccc(Cl)cc1 (centres undefined),-0.37%
12,Cc1ccc(C2=CCN(C)C(=O)N2c2ccc(Cl)cc2)cc1,0.11%
13,COCCCn1c(C(=O)NC2CCCCC2)cc2c(=O)n3cccc(C)c3nc21,-0.55%
14,CC1CCCN(c2cccc3c2S(=O)(=O)N(Cc2ccc(F)cc2)[C@@H](C)[C@H](c2ccccc2)O3)C1 (some centres undefined),-0.65%
15,Cc1nn(Cc2ccccc2)c(C)c1C(=O)NCCCN1CCCC1=O,-0.1%
16,COC(=O)[C@]12C[C@H](CC(=O)N3CCOCC3)C(=O)N(Cc3ccc(Cl)cc3Cl)C1=C[C@H](C(C)C)O[C@@H]2C1CC1,0.16%
17,CCOC(=O)[C@]12CCCCC/C=C\1N(Cc1ccc(OC)cc1)C(=O)[C@H]2CC(=O)NCc1ccc(C)o1,0.76%
18,Cc1cc(C(=O)NN=C/C=C/c2ccco2)n[nH]1,0.51%
19,CCNC(=S)Nc1ccc2c(c1)c(=O)n(C)n2Cc1ccc(Cl)cc1,21.2% (active)
20,O=C(CSc1nc2c(c(=O)[nH]1)CCCC2)N1CCCCC1,0.8%
21,Cc1ccc(NC(=S)NNC(=O)CSc2nnc(SCc3ccccc3Cl)s2)cc1,0.76%
22,CCn1c2ccccc2c2cc(NC(=O)CSc3nnc(-c4ccccc4)n3-c3ccc(C)cc3)ccc21,-0.54%

row,SMILES,activation
1,COc1ccc(N2CCN(CCNS(=O)(=O)c3ccc(C(C)(C)C)cc3)CC2)cc1,0.49%
2,CC[C@@H](CCC(=O)N(c1ccccc1)c1ccccc1)C1CC1,0.23%
3,CN1C(=O)c2cc(NS(C)(=O)=O)ccc2OC[C@@H]2O[C@@H](CC(=O)NCc3ccc(-c4ccccc4)cc3)CC[C@H]21,-0.3%
4,COc1ccc(-c2cc3ccc(OCc4nn[nH]n4)cc3oc2=O)cc1,75.6% (active)
5,CC(C)(C)OC(=O)NCCc1ccccc1/C=C/S(=O)(=O)NCc1ccc(F)cc1,-0.22%
6,CCCCCn1c(=O)c(C(=O)OCC)c(Cl)c2ccccc21,27.6% (active)
7,COC(=O)c1cc(S(=O)(=O)N2CCN(c3ccccc3C)CC2)cn1C,0.47%
8,CC1(C)CC(=O)CC2(C1)NCC(c1ccccc1Cl)c1c2[nH]c2ccccc12 (centres undefined),0.29%
9,CC1(C)Oc2ccc3ccc(=O)oc3c2/C(=N/O)C1=O,206% (active)
10,COc1cc(Cl)c(C)cc1NC(=O)COC(=O)c1cc(SC)ccc1Cl,-0.31%
11,CCC(=O)Nc1ccc2c(c1)C(=O)N(C)[C@@H]1CC[C@@H](CC(=O)NCCc3ccccc3)O[C@H]1CO2,-0.14%
12,Cc1ccc(NC(=O)CN(C)C(=O)COC(=O)c2nccnc2N)cc1,8.05%
13,CC(=O)OCCN1CCCC12CCC(c1ccccc1)CC2 (centres undefined),-0.5%
14,CCCN(CC(=O)NC(=O)NC1CCCCC1)CC(=O)Nc1cc(Cl)ccc1Cl,24.4% (active)
15,CCn1c(=N)c(C(=O)NCCCOC)cc2c(=O)n3cccc(C)c3nc21,62.3% (active)
16,COc1ccc(C2CC(c3cccs3)Nc3nnnn32)cc1 (centres undefined),0.65%
17,CCC(NC(=O)C1C2C=CC3(CN(Cc4ccccc4)C(=O)C13)O2)c1ccccc1 (centres undefined),-0.29%
18,CC(C)c1ccc(C2C(C#N)=C(N)Oc3c2oc(CO)cc3=O)cc1 (centres undefined),0.31%
19,CCN(CC)CCCNC(=O)c1cc2c(=O)[nH]c3ccc(C)cc3c2s1,23.3% (active)
20,COc1ccc(S(=O)(=O)N/N=C\c2ccc(OC)c(COc3ccc(C)cc3[N+](=O)[O-])c2)cc1,0.18%
21,Nc1nonc1-n1nnc(C(=O)N/N=C/c2cc(Br)ccc2O)c1CSC1=NCCS1,-0.67%
22,CCOC(=O)[C@]12CCCC=C1N(CCCOC)C(=O)[C@@H]2CC(=O)N1CCOCC1,0.35%

row,SMILES,activation
1,Cc1ccc2nc(-c3ccc(CN4CCC(n5cc(-c6ccccc6)[nH]c5=O)CC4)cc3)c(-c3ccccc3)nc2c1,-16.7%
2,O=c1c(-c2ccccc2)coc2c(CN3CCOCC3)c(O)ccc12,45.3% (active)
3,NS(=O)(=O)c1ccc(NC(=O)/C=C/c2ccccc2Cl)cc1,3.16%
4,CCOC(=O)C1=C(C)OC(N)=C(C#N)C1c1cncc(-c2ccc(F)cc2)c1 (centres undefined),0.49%
5,CN(C)CC(=O)N[C@@H]1C[C@@H]2O[C@H](CO)CC[C@@H]2O[C@@H]1CCc1ccc(C#Cc2ccccc2)cc1,0.21%
6,COc1cc(C(=O)OC2CCOC2=O)c([N+](=O)[O-])cc1OC (centres undefined),-0.39%
7,COc1ccccc1C(=O)NC1CCCCN(C(C)C)C1=O (centres undefined),0.9%
8,CC(C)N1CCCCC(NC(=O)c2ccc3ccccc3c2)C1=O (centres undefined),0.11%
9,CCC(c1ccc(NC(=O)OC(C)(C)C)cc1)c1cc(OC)cc(OC)c1 (centres undefined),1.16%
10,Cc1nc(N2CCOCC2)nc2c1CCCC2,0.32%
11,CCOc1ccc(S(=O)(=O)NCCC(=O)NCC2CCCO2)cc1 (centres undefined),0.66%
12,Cc1csc(OCC(=O)Nc2ccc(C)c(C)c2)n1,0.44%
13,COc1ccnc(C(=O)N2CCC(Oc3cccnc3)CC2)c1,0.48%
14,COc1ccccc1C(=O)CSc1nnc(-c2ccccn2)n1-c1ccccc1,0.13%
15,CC(=O)OC12CCCN(C1)/C(=C/c1ccncc1)C2 (centres undefined),0.51%
16,CN(CCc1ccccc1)C(=O)Cn1nc(-c2ccccc2)ccc1=O,-0.3%
17,CN(C(=O)C1CCOC1)c1nnc(-c2cccnc2)s1 (centres undefined),1.7%
18,Cc1cc(=O)oc2c3c(cc(OCC(=O)NCC(O)c4ccccc4)c12)OC(C)(C)CC3 (centres undefined),-10.6%
19,CCOC(=O)C1=C(CC)OC(N)=C(C#N)C1c1ccc(F)cc1F (centres undefined),-0.17%
20,COc1ccc2c(c1)CN1CN(CCc3ccccc3)S(=O)(=O)CC21 (centres undefined),-0.32%
21,COC(=O)C1=NN(c2ccccc2)C2C(=O)N(c3ccccc3OC)C(=O)C12 (centres undefined),20.8% (active)
22,CCc1nn(CC(=O)N2CCN(CC)CC2)c(=O)c2cccn12,-0.55%

row,SMILES,activation
1,Cc1cc(C)cc(NC(=O)N2CCC(N(C)CCC(C)C)CC2)c1,-0.07%
2,Cc1ccc(-n2c(SCC(=O)Nc3ccc(S(=O)(=O)Nc4nccs4)cc3)nnc2-c2ccncc2)cc1,0.08%
3,O=S1(=O)c2c(cccc2N2CC[C@H](O)C2)O[C@@H]2CCN1C2,-0.53%
4,CCCN1CCN(C(=O)Cn2ncc3ccccc32)CC1,-0.42%
5,COc1ccc(C(=O)CSc2nnc(-c3cnccn3)n2-c2ccc(C)cc2)cc1,0.34%
6,COc1ccc(N2CCN(CCNS(=O)(=O)c3ccc([N+](=O)[O-])cc3)CC2)cc1,-0.14%
7,O=C(O)c1cccnc1Sc1ncnc2sc3c(c12)CCC3,12.7% (active)
8,O=C(CCS(=O)(=O)c1ccccc1)Nc1ccc(Cl)c(Cl)c1,0.23%
9,COC1=C[C@H](C(=O)NCCNC(C)=O)[C@H](C)[C@@H](c2ccccc2)CC1=O,0.74%
10,O=C(Oc1c(-c2ccco2)oc2ccccc2c1=O)c1cccnc1,18.9% (active)
11,Cc1cccc(NC(=O)/C=C/c2ccc3c(c2)OCO3)n1,6.43%
12,CCN(CC)C(=O)CC[C@@H]1CC[C@]2(CCCN(S(=O)(=O)C3CCCCC3)C2)O1,-0.08%
13,COc1ccc(CN(CCN2CCOCC2)C(=O)c2ccc(C)cc2)cc1OC,0.42%
14,O=C(O)c1ccc2c3c(cccc13)C(=O)N(OS(=O)(=O)c1ccccc1)C2=O,105% (active)
15,CCN1CCCC1CNC(=O)c1cc2cc(OC)c(OC)cc2[nH]1 (centres undefined),17.5% (active)
16,Cc1ccc(NC(=O)Cc2cccc(F)c2)c(S(=O)(=O)N2CCOCC2)c1,-0.14%
17,COc1ccc(CCC(=O)Nc2ccc(Cl)c(S(=O)(=O)N3CCOCC3)c2)cc1OC,0.18%
18,CCC(Oc1ccccc1)C(=O)OCC(=O)Nc1c(C)nn(-c2ccccc2)c1C (centres undefined),-0.3%
19,COC(=O)c1cnn2c(C(F)(F)F)cc(-c3ccco3)nc12,23.1% (active)
20,Cc1ccc(OCc2nnc(SC/C=C/c3ccccc3)n2Cc2ccco2)cc1,0.81%
21,COc1ccc(CCNC(=O)Nc2ccc3c(c2)c(=O)n(C)n3C)cc1OC,33.7% (active)
